Assay outcomes: PubChem BioAssay, National Center for Advancing Translational Sciences (NCATS)
Hits are enriched below; roughly 4.7% of the tested compounds scored in any of these assays.
D1 antagonist – Antagonist of Human D 1 Dopamine Receptor: qHTS | D(1A) dopamine receptor (Homo sapiens), P21728 | HEK293 TREx D1 cells, calcium flux, dopamine EC80; active compounds read low | activity change, negative = inhibition, % at 10 µM | 3.2% of 360,000 active; in the data active means activity change below about -30%; further: on the % scale 0 is the no-effect control and ±100 the full control effect
Target sequence (P21728 whole entry, looked up): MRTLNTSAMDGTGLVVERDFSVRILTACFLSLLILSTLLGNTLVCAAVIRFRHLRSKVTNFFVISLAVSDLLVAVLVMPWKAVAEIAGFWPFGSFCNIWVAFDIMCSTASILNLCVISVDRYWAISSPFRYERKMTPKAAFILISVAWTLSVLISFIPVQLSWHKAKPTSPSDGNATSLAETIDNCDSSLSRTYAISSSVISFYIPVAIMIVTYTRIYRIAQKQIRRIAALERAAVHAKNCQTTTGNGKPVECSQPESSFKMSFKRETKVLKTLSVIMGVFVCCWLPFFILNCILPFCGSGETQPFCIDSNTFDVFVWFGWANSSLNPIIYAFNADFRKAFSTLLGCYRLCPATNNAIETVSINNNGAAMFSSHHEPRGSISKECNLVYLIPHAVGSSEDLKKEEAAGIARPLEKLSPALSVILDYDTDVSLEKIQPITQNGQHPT
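HEK293 T-REx cells expressing inducible, force-coupled D1 receptor; no-wash Ca dye, 30–90 min RT. Cmpd → 180 s read at 1 Hz → EC80 DA → 180 s read.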
D1 ag – Allosteric Agonists of the Human D1 Dopamine Receptor: qHTS; D(1A) dopamine receptor (Homo sapiens), P21728; HEK293 T-REx D1 cells, calcium flux, agonist mode; activation, % at 2 µM; 1% of 360,000 active; further: 0% is about no effect
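Inducible HEK293 T-REx D1 cells, force-coupled to calcium signalling, were plated at 4000 cells/well with tetracycline and held overnight at 30 C. After no-wash calcium dye loading, compound-evoked calcium rise over 180 s flagged agonists.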
TRHR PAM – qHTS for Small Molecule Agonists and Allosteric Enhancers of Human TRH Receptor: Primary Screen for Enhancers | Thyrotropin-releasing hormone receptor (Homo sapiens), P34981 | TRHR cells, fluo-8 calcium fluorescence, EC20 TRH enhancement | enhancement, % at 2 µM | 0.66% of 360,000 active | AID 493056, 2011; in the data active means enhancement above about 30%; further: 0% is about no effect
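TRHR-expressing cells loaded with fluo-8 calcium dye were read kinetically (ex 480/em 530) during compound addition, then stimulated with an EC20 of TRH (10 nM final). Enhancement of the Gq-mediated intracellular calcium response was scored.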
TRHR agonist – qHTS for Small Molecule Agonists and Allosteric Enhancers of Human TRH Receptor: Primary Screen for Agonists; Thyrotropin-releasing hormone receptor (Homo sapiens), P34981; TRHR cells, calcium flux fluo-8, FDSS agonist mode; activation, % at 2 µM; 0.18% of 360,000 active; further: 0% is about no effect
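TRHR-expressing cells, plated overnight in medium with 10% serum, were loaded with fluo-8 calcium dye at room temperature. After a 10 s baseline, library compound was pin-added and calcium release was recorded kinetically (ex 480/em 530) as agonist response.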
D1 potentiator – Potentiators of Human D1 Dopamine Receptor: qHTS. D(1A) dopamine receptor (Homo sapiens), P21728. HEK293 TREx D1 cells, calcium flux, dopamine EC20 potentiation. potentiation, % at 10 µM. 0.036% of 360,000 active. AID 504651, 2011; in the data active means potentiation above about 30%; further: 0% is about no effect
* hit, by the source's call. Unless noted, no stated cut-off is given here; in the data, active means activation above about 30%; inactive means the rest.

`CCN(CC)c1ccc2cc(C(=O)Nc3ccccn3)c(=O)oc2c1` gave D1 antagonist -6.1, D1 ag 29.8, TRHR PAM -7.7, TRHR agonist 37.4* and D1 potentiator 1.6.
For COc1ccc(NC(=O)c2c(NC(=O)c3ccc(Br)cc3)sc3c2CCCC3)cc1 the results were D1 antagonist 6.5, D1 ag -2.2, TRHR PAM -3.4, TRHR agonist -1.2 and D1 potentiator -2.5.
`Cc1cccc(N(CC(=O)NCCSCc2ccco2)S(=O)(=O)c2ccccc2)c1` gave D1 antagonist -16.6, D1 ag 2.9, TRHR PAM 3.9, TRHR agonist -1.1 and D1 potentiator -5.4.
COc1ccc(CCNC(=O)COC(=O)CSc2ccc([N+](=O)[O-])cc2)cc1OC was read as D1 antagonist -45.1*, D1 ag 6.2, TRHR PAM -6.7, TRHR agonist 3.1 and D1 potentiator -9.4.
For O=C(CN1C(=O)COc2ccc(Cl)cc21)Nc1cccc(C(=O)O)c1 the results were D1 antagonist 3.0, D1 ag 0.8, TRHR PAM 3.5, TRHR agonist -0.2 and D1 potentiator -2.5.
For COc1ccc(OC)c(NC(=O)CN2C(=O)NC3(CCCc4ccccc43)C2=O)c1 (stereo not given) the results were D1 antagonist 2.3, D1 ag -0.8, TRHR PAM -2.6, TRHR agonist -0.2 and D1 potentiator -0.9.
Screening CNC(=O)c1cc(S(=O)(=O)N2CC(C)OC(C)C2)ccc1N1CCCCC1 (stereo not given) returned D1 antagonist -0.4, D1 ag 3.2, TRHR PAM 40.8*, TRHR agonist -0.2 and D1 potentiator -1.7.
`CCCCCNC(=O)c1ccc2c(=O)n(CCc3ccccc3)c(=O)[nH]c2c1` gave D1 antagonist 7.6, D1 ag 1.3, TRHR PAM 3.8, TRHR agonist 0.3 and D1 potentiator -1.1.
NC(=O)c1ccccc1NC(=S)NC(=O)CCc1ccccc1 was read as D1 antagonist -74.3*, D1 ag 3.0, TRHR PAM -0.1, TRHR agonist 0.3 and D1 potentiator 1.2.
Screening N#Cc1nc(COc2ccc(F)cc2)oc1N1CCN(Cc2ccccc2)CC1 returned D1 antagonist 0.9, D1 ag 2.0, TRHR PAM 0.7, TRHR agonist 0.4 and D1 potentiator 0.6.
CCNCc1cc(Cl)c(OCc2ccccc2)c(OCC)c1 was read as D1 antagonist -0.2, D1 ag 54.6*, TRHR PAM -4.3, TRHR agonist 0.7 and D1 potentiator -6.0.
Screening Cc1ccc(NC(=O)CSCC(=O)Nc2ccc(N3CCOCC3)c(Cl)c2)cc1 returned D1 antagonist -33.6*, D1 ag 5.4, TRHR PAM 6.3, TRHR agonist -1.0 and D1 potentiator -4.2.
Cc1cccc(C(=O)NC2CC3CCC(C2)N3C)c1 (stereo not given) was read as D1 antagonist -24.7, D1 ag 3.4, TRHR PAM -1.5, TRHR agonist 0.8 and D1 potentiator -4.5.
`CC(=O)Nc1ccc(C(=O)OCC(=O)c2ccc(S(=O)(=O)N3CCCCC3)cc2)cc1` gave D1 antagonist 0.8, D1 ag 4.7, TRHR PAM 0.7, TRHR agonist -0.5 and D1 potentiator 1.0.
`COc1ccc2c(Cl)c(-c3nnc(SCC(=O)c4ccccc4)n3C)sc2c1` gave D1 antagonist -42.9*, D1 ag 3.5, TRHR PAM -4.7, TRHR agonist 0.1 and D1 potentiator -4.8.
For COc1ccc(C(CCNCc2ccc(F)cc2)c2ccc(F)cc2)cc1 (stereo not given) the results were D1 antagonist -0.5, D1 ag 45.9*, TRHR PAM 1.3, TRHR agonist 5.2 and D1 potentiator 9.8.
`CCc1c(C)nc(SCC(=O)N2CCN(c3ccccc3OC)CC2)[nH]c1=O` gave D1 antagonist -4.3, D1 ag 1.7, TRHR PAM -10.6, TRHR agonist -0.6 and D1 potentiator -4.8.
Screening COc1ccc(C(=O)O)cc1S(=O)(=O)Nc1cccc(C)c1 returned D1 antagonist 11.5, D1 ag 1.2, TRHR PAM -6.3, TRHR agonist 1.1 and D1 potentiator 3.5.
Cc1cccc(-c2nn3c(=O)cc(CN4CCN(C(=O)c5ccccc5Br)CC4)nc3s2)c1 was read as D1 antagonist -33.8*, D1 ag 0.0, TRHR PAM 1.6, TRHR agonist -0.3 and D1 potentiator -4.8.
`COCCCNC(=S)N1CCN(c2nc(-c3ccc(F)cc3)cs2)CC1` gave D1 antagonist -4.4, D1 ag 8.5, TRHR PAM -0.3, TRHR agonist -0.7 and D1 potentiator 10.1.
For NC(=O)c1nsc(C(=O)N(c2ccc(Cl)cc2)C(C(=O)NCC2CCCO2)c2cccs2)c1N (stereo not given) the results were D1 antagonist -33.5*, D1 ag 1.5, TRHR PAM -4.8, TRHR agonist 1.1 and D1 potentiator -4.8.
NCCCC(=O)N1c2ccccc2Sc2ccc(Cl)cc21 was read as D1 antagonist 6.4, D1 ag 5.2, TRHR PAM 17.7, TRHR agonist 3.0 and D1 potentiator 3.7.
For CN(c1ccc(OCc2ccc([N+](=O)[O-])cc2)cc1)S(=O)(=O)c1ccccc1 the results were D1 antagonist -11.0, D1 ag 22.1, TRHR PAM -3.6 and TRHR agonist 1.5.
For CN(C)CCCn1c(SCC(=O)N2c3ccccc3Sc3ccccc32)nc2ccccc2c1=O the results were D1 antagonist -14.8, D1 ag 37.8*, TRHR PAM 3.5, TRHR agonist 0.9 and D1 potentiator -2.6.
`Cc1nc(SCC(=O)Nc2cc(C)on2)c2c(=O)n(C)c(=O)n(C)c2n1` gave D1 antagonist -63.9*, D1 ag 2.7, TRHR PAM 3.8, TRHR agonist -1.5 and D1 potentiator -15.5.
O=C(COc1ccc2ccccc2c1Br)Nc1cccnc1 was read as D1 antagonist -41.5*, D1 ag 11.7, TRHR PAM -7.8, TRHR agonist -0.7 and D1 potentiator -10.2.
`CCCCCCCCCCCCCCCC[n+]1cccc(C(=O)N(CC)CC)c1` gave D1 antagonist -21.2, D1 ag 279.2*, TRHR PAM 2.4, TRHR agonist -0.4 and D1 potentiator 15.1.
CC(OC(=O)CSc1ccc([N+](=O)[O-])cc1)C(=O)NCc1ccccc1 (stereo not given) was read as D1 antagonist -55.0*, D1 ag 19.0, TRHR PAM 11.6, TRHR agonist -0.4 and D1 potentiator -15.2.
`O=C(Nc1ccccc1N1CCOCC1)c1cccnc1` gave D1 antagonist -79.4*, D1 ag 0.6, TRHR PAM -2.6, TRHR agonist -0.1 and D1 potentiator -10.8.
For CN1CCN(Cc2ccc(Sc3ccc(Cl)cc3)c([N+](=O)[O-])c2)CC1 the results were D1 antagonist -22.3, D1 ag 78.7*, TRHR PAM 3.7, TRHR agonist -1.9 and D1 potentiator 0.1.
